Source: PubChem BioAssay (NCI)
About 83,000 compounds went through this panel and 20% of them were active in at least one assay; those are over-represented in the sample as a whole.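 Testing used 96-well plates and a 48-hour single-concentration exposure. Example: -40 means 40% of the starting cells died.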 Activity calls are given as the source filed them. Rule for the calls: active = growth percent below 10; inactive = the rest.

Tested on: SN12C renal
Experiment: NCI-60 one-dose screen, 48 h (100 = growth as untreated, 0 = no growth, -100 = all killed)
Conditions: 10 µM unless noted

Question: Which growth does the source give for `C#CCOc1ccccc1/C=N/Nc1nc(-c2ccc(Cl)cc2)cs1` here?
Answer: 93.8% (inactive)

Question: `CC(=O)c1c([Si](C)(C)C)c2cc(C#N)ccn2c1C(=O)c1ccc(Br)cc1` was tested. Which growth did it give?
Answer: 96.6% (inactive)

Question: Which growth does the source give for `O=C(COc1ccc(/C=C2\C(=O)Nc3ccc(F)cc32)cc1)Nc1ccccc1` here?
Answer: 102% (inactive)

Question: How did the growth turn out when `COc1ccc(CC(C)=C(c2ccc(OCCN3CCCC3)cc2)c2ccc(OCCN3CCCC3)cc2)cc1` was run?
Answer: -82.9% (active)

Question: With `O=C(CSc1nc2ccccc2c(=O)n1-c1ccc(S(=O)(=O)Nc2ccc(Cl)nn2)cc1)Nc1ccc(S(=O)(=O)Nc2ccc(Cl)nn2)cc1` as the compound, how does the growth read?
Answer: 106% (inactive)

Question: Which growth does the source give for `C=C(C)[C@@H]1CC[C@]2(COP(=O)(OCC)OCC)CC[C@]3(C)[C@H](CC[C@@H]4[C@@]5(C)CC[C@H](OP(=O)(OCC)OCC)C(C)(C)[C@@H]5CC[C@]43C)[C@@H]12` here?
Answer: 33.4% (inactive)

Question: Which growth does the source give for `COC(=O)c1cccc(NC2=C(Cl)C(=O)C(C)=C(C)C2=O)c1` here?
Answer: 92.6% (inactive)

Question: Which growth does the source give for `Cn1cc(-c2nc(N)nnc2-c2c[nH]c3ccc(Br)cc23)c2cc(F)ccc21` here?
Answer: 102% (inactive)

Question: Which growth does the source give for `O=C(O)c1ccc(-n2c(=O)n(-c3cccc(C(F)(F)F)c3)c(=O)c3cc(-c4ccc(F)cc4F)ccc32)cc1` here?
Answer: -5.12% (active)

Question: For `O=C1[C@H]2Cc3c([nH]c4ccccc34)[C@H](c3ccc(Br)cc3)N2C(=O)CN1C1CCN(CC2CCCCC2)CC1`, which growth is on record?
Answer: 73.7% (inactive)

Question: How did the growth turn out when `C#Cc1nc(/C=C/CCCCCCC(=O)NO)cs1` was run?
Answer: 90.3% (inactive)

Question: For `C#CCN(C)CCCOc1ccc(NC(=O)CCCCCCCCC(=O)NO)cc1Cl`, which growth is on record?
Answer: 95.9% (inactive)

Question: How did the growth turn out when `NC(=O)c1ncn2c(=O)n(CCF)nnc12` was run?
Answer: 85.5% (inactive)

Question: How did the growth turn out when `Cc1csc(/N=C(N)/N=C(\N)c2cccc(C#N)c2)n1` was run?
Answer: 92.3% (inactive)

Question: `C=C(C)[C@@H]1CC[C@]2(COCCCNCCCN)CC[C@]3(C)[C@H](CC[C@@H]4[C@@]5(C)CC[C@H](O)C(C)(C)[C@@H]5CC[C@]43C)[C@@H]12` was tested. Which growth did it give?
Answer: -78.8% (active)

Question: `O=C(/C=C/c1cccc(F)c1)c1cccc(OCCCOc2cccc(C(=O)/C=C/c3cccc(F)c3)c2)c1` was tested. Which growth did it give?
Answer: 82% (inactive)

Question: Which growth does the source give for `Cc1ccc(C(=O)CSc2nc3ccccc3c(=O)n2C)cc1` here?
Answer: 94.2% (inactive)

Question: Which growth does the source give for `Cc1ccc2c(n1)C(=O)C(Cl)=C(Nc1ccc(C#N)cc1)C2=O` here?
Answer: 98% (inactive)

Question: `CC(C)(O)c1cncc(-c2ccc3ncc(C#N)c(N4CCc5cc(F)c(Cl)cc54)c3c2)c1` was tested. Which growth did it give?
Answer: 17.1% (inactive)
